D3 ag: agonists of human D3 dopamine receptor | D3R DiscoveRx beta-arrestin cells, luminescence, 90 min | max activation, % | 0.58% of 410,000 active | AID 652048; in the data active means max activation above about 30%; further: 0% is about no effect
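Agonist-mode cell screen: cells plated at 1500/well and incubated overnight at 37 °C, then exposed to library compounds for 90 min at 37 °C. Detection reagent was added for 30–60 min at room temperature, and luminescence was read.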
D3 antag: D3 dopamine receptor (human) antagonism; P35462; D3R cells, DiscoveRx beta-arrestin luminescence, antagonist mode; stronger effect = lower value; max response, negative = inhibition, %; 2.5% of 360,000 active; AID 652054; in the data active means max response below about -50%; inconclusive means no clear call, values can overlap the other calls; further: on the % scale 0 is the no-effect control and ±100 the full control effect
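Cells plated overnight at 1500 cells/well, then exposed to library compounds with dopamine controls for 90 minutes at 37 degrees C. DiscoveRx reagent added for 30–60 minutes at room temperature; luminescence read, quantitative HTS format.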
IDH1 R132H inh: human IDH1 R132H inhibition; O75874; IDH1-R132H enzyme, NADPH consumption, diaphorase/resazurin fluorescence; Potency, µM (top dose mostly 76.6 µM), for the others: at the highest dose activity change, negative = inhibition, actives largely listed as inhibitors; 0.093% of 390,000 active; AID 602179; further: potency means the concentration at half of the fitted maximal effect; on the % scale 0 is the no-effect control and ±100 the full control effect; nearly all actives have a fitted effect of over 65% in size
Target sequence (O75874 whole entry R132H, stated change not applied): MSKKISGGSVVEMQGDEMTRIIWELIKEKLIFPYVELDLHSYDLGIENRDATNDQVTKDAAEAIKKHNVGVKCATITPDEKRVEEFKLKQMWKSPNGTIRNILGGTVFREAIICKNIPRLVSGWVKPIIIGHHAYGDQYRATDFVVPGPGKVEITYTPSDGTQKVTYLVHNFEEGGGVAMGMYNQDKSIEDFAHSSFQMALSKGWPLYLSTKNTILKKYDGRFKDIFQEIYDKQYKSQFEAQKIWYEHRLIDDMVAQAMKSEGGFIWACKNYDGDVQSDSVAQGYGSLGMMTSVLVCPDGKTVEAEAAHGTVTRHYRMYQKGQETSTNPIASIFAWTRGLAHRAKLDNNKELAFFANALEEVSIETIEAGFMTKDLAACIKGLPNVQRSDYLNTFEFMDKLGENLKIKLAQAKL
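IDH1-R132H (0.5 ug/mL dispensed) in pH 7.5 Tris buffer was preincubated 30 min with compound, then given a substrate mix of 0.016 mM NADPH and 2 mM alpha-KG for 80 min at room temperature; remaining NADPH was read by diaphorase/resazurin fluorescence.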
B2AR arrestin: agonists driving beta-arrestin recruitment to human beta2-adrenergic receptor; P07550; beta-arrestin recruitment to beta2AR, cell-based reporter; Potency, µM (series often up to 46.1 µM), for inactives: at the top dose activation, actives largely listed as activators; 0.02% of 330,000 active; AID 492947;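 further: potency means the concentration at half of the fitted maximal effect; 0% = DMSO controls and full agonism = EC100 isoproterenol or metaproterenol; nearly all actives have a fitted effect of over 65% in size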
Integrin act MD: activators of alpha7 integrin expression for muscular dystrophy | alpha7betagal myoblasts, beta-gal FDG fluorescence, 48 h | Potency, µM (highest dose often 38.3 µM), without a hit: at the highest dose activation, actives largely listed as activators | 0.064% of 350,000 active | AID 624291;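 further: potency means the concentration at half of the fitted maximal effect; 100% = response of the positive control SU9516; nearly all actives have a fitted effect of over 60% in size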
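Alpha7betagal+/- myoblasts (passage 13) were plated 16-24 hr, then exposed to compounds (1:260 dilution of DMSO stock) for 48 hours at 37C. After MPER lysis, β-galactosidase reporter activity was read as FDG fluorescence (ex 480/em 540) after 30 minutes.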
The depositor's hits bear a star; u = inconclusive; x = not tested or not shown. An excerpt weighted towards active compounds, which were near 2.9% of everything screened. Unless noted, the call rests on the fitted dose curve; in most records, active means well fitted curve in the direction sought with a large enough effect; inconclusive means small, poorly fitted or top-dose-only effect, or another doubt; inactive means no such curve, though single readings can be large; an effect the other way counts as inactive or inconclusive.

SMILES | D3 ag | D3 antag | IDH1 R132H inh | B2AR arrestin | Integrin act MD
Cc1ccc([N+](=O)[O-])cc1NC(=O)C(C)N1CCCCC1 (configuration not stated) | -28.8 | -23.7 | 2.7% | 0.2% | 0.0%
Cc1ccc(C(NC(=O)C2CCN(CCOc3ccc(Cl)cc3)CC2)c2ccccn2)cc1 (configuration not stated) | -12.3 | -94.5* | x | x | x
COc1ccc(OC)c(CN2CCN(Cc3cccc4ccccc34)CC2)c1 | -0.6 | -54.5* | 11.2% | 0.3% | 11.2%
Cc1cc(C)cc(NC(=O)c2ccc(CN3CCc4ccccc4C3)cc2)c1 | -11.2 | -66.8* | -2.4% | -0.3% | -42.3%
Fc1cc(F)cc(Nc2nc(Cl)nc(NC3CCCC3)n2)c1 | x | x | x | -0.1% | x
CCCn1c(=N)c(C(=O)NC2CCCCC2)cc2c(=O)n3cc(C)ccc3nc21 | 0.2 | x | 0.0% | x | x
O=C1CS(=O)(=O)N(Cc2ccccc2F)c2ccc(Br)cc21 | 15.8 | 8.7 | -18.2% | -0.1% | 11.5%
CCn1c(=O)c2sccc2n2c(CCCC(=O)N3CCN(c4ccc(OC)cc4)CC3)nnc12 | 8.8 | x | 1.1% | x | x
CCOC(=O)CCCN1C(=O)CCn2nc(-c3cn(C)c4ccccc34)cc21 | 1.5 | x | x | x | x
COc1cccc(C2NC(C)(C(=O)O)C3C(=O)N(C(C)C)C(=O)C23)c1O (configuration not stated) | 3.9 | -53.2* | -9.3% | 0.0% | 10.8%
CCC(CO)Oc1cc(NCc2ccc(O)cc2)c2ncn(C(C)C)c2c1 (configuration not stated) | 1.5 | 16.5 | -1.7% | -0.1% | 3.0%
CCOc1ccc(NC(=O)CSc2nnc3c(C)cc4ccccc4n23)cc1 | -8.8 | x | x | x | x
COc1ccc(O)c(/C=N/NC(=O)c2cc(=O)[nH]c3ccccc23)c1 | 3.0 | 6.8 | 4.1% | 0.2% | 5.62µM*
CN(C)/C=C1\Oc2ccc3ccccc3c2C1=O | 0.1 | -12.1 | 2.9% | 0.2% | 29.8%
Cc1oc2c(c1C(=O)NCc1cccnc1)C(=O)c1ccccc1C2=O | -6.5 | -72.3* | 16.9% | -0.8% | 0.0%
COc1ccc(CCNC(=O)c2cc(Sc3cccc(Cl)c3)nc3ccccc23)cc1OC | 18.1 | x | -6.8% | x | x
CC(CN1CCN(C)CC1)OC(=O)c1ccccc1Cl (configuration not stated) | -1.7 | -52.2* | 0.1% | -0.5% | -3.4%
CCCOC(=O)c1c(NC(=O)C2c3ccccc3Oc3ccccc32)sc2c1CCC(C)C2 (configuration not stated) | -6.5 | x | -2.8% | x | x
CCNC(=O)/C(C#N)=C/c1c(N2CCN(C)CC2)nc2c(C)cccn2c1=O | 19.3 | 1.8 | 2.1% | 0.6% | 0.0%
O=C(c1cc(F)ccc1F)C1CCCN(Cc2cccn2-c2ccccn2)C1 (configuration not stated) | -21.3 | -19.6 | 1.7% | 0.0% | u
CCc1ccc(S(=O)(=O)NCc2cccs2)cc1 | -4.9 | -64.7* | 5.4% | -0.7% | 19.8%
O=c1c2ccccc2nc(-c2ccco2)n1Cc1ccccc1 | -6.9 | 15.3 | 2.9% | x | 0.1%
N#C/C(=C(/O)COC(=O)c1ccc(Cl)c(S(=O)(=O)N2CCOCC2)c1)c1nc2ccccc2[nH]1 | 5.1 | 8.9 | -1.5% | -0.1% | -15.9%
COc1ccc(Cl)cc1/C=C/c1ccc2cccc(O)c2n1 | -21.6 | -84.1* | 20.6% | 0.4% | -66.9%
CN(CCOC(=O)c1cccc(F)c1)Cc1ccccc1 | -6.4 | -88.2* | 10.0% | 0.0% | 6.0%
SMILES | D3 ag | D3 antag | IDH1 R132H inh | B2AR arrestin | Integrin act MD
CCCc1ccc(C(=O)O)cc1 | 1.9 | x | x | x | x
COc1ccc(CN2CCC(C)CC2)cc1OCc1ccccc1 | -25.3 | -89.2* | -0.7% | -0.1% | -30.3%
CCN(CC)CCNc1ccc(CO)c2oc3cc(Cl)ccc3c(=O)c12 | -5.2 | -55.6* | 7.5% | x | -55.4%
COc1cc(OC)nc(C(NC(=O)C2CCN(Cc3c[nH]c4ccccc34)CC2)c2ccc(Cl)cc2)n1 (configuration not stated) | -18.1 | -27.4 | x | x | x
Cc1onc(-c2c(F)cccc2Cl)c1C(=O)N1CCc2ccccc21 | 33.8* | 7.1 | 14.8% | 0.3% | -5.4%
CCN1CCN(C(=O)c2ccccc2N(Cc2ccccc2)S(=O)(=O)c2ccc(C)cc2)CC1 | -2.5 | -52.4* | 6.6% | -0.1% | -37.3%
COCCNc1nc(Oc2ccccc2)c2sccc2n1 | -0.1 | -7.7 | x | x | x

Screening data (PubChem BioAssay)
